Values joined by “and” are separate entries in the source; they are usually repeats but may differ in a detail not shown here. Equal values may be shown once. Inconclusive results are not listed. Where a call stands in place of a potency, no number is given. The source holds several records for some structures; these can differ, active in one and inactive in another. Active and inactive are the calls of the source. The call rests on the fitted dose curve; in most records, active means well fitted activation curve with a large enough effect in the repeat runs; inconclusive means weak or mixed curves; inactive means no such curve, though single readings can be large or run the other way.
Potency means the concentration at half of the fitted maximal effect.

Sequence of Nuclear receptor subfamily 1 group I member 2 (Homo sapiens) (O75469 whole entry, looked up): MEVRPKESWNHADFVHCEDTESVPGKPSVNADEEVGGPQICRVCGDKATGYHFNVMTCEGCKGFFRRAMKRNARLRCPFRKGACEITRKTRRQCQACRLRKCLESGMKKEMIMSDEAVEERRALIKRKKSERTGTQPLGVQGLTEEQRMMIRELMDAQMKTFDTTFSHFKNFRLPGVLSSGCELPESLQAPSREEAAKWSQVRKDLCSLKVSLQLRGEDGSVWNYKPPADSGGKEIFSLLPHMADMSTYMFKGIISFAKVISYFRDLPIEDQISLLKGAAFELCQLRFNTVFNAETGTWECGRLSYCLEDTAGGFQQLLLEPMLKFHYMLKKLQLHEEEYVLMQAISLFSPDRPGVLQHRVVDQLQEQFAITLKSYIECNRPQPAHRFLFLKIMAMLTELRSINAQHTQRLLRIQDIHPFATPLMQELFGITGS

The assay concerns the target Nuclear receptor subfamily 1 group I member 2 (Homo sapiens) (UniProt O75469). Kind of assay: Human pregnane X receptor (PXR) small molecule agonists, qHTS assay (AID 1346982). Further: nearly all actives have a fitted effect of over 35% in size. To be noted: PXR-Luc HepG2, CYP3A4 luciferase reporter, 24 h; series mostly up to 92.4 µM. The source says:
National Center for Advancing Translational Sciences [NCATS]
NIH Chemical Genomics Center [NCGC]
U.S. Environmental Protection Agency [EPA]
National Institutes of Environmental Health Sciences [NIEHS]
National Toxicology Program [NTP]
The human pregnane X receptor (hPXR) regulates the expression of several drug metabolizing enzymes and induction of these proteins is a major mechanism for developing drug resistance in cancer. One such key enzyme catalyzing the drug metabolism is cytochrome P450 3A4 (CYP3A4). Changes in CYP3A4 expression affect drug metabolism, thereby reducing the therapeutic efficacy and altering toxicological response to a drug and which finally causes adverse drug interaction. To screen Tox21 libraries for compounds that activate hPXR-mediated CYP3A4 gene expression, PXR-Luc HepG2 cells were used.
PXR-Luc HepG2 cells were dispensed at 2,000 per well in 5uL of assay medium containing 5% charcoal-stripped FBS into white solid bottom 1536-well plates (Corning Life Sciences, Corning, NY) using a Multidrop Combi (Thermo Scientific, Waltham, MA) dispenser. The assay plates were incubated at 37 C and 5% CO2 for 5hr, and then 23nL of compounds dissolved in DMSO and positive control were transferred using a Pintool station (Wako, San Diego, CA). The assay plates were incubated at 37C and 5% CO2 for 24hr. For luciferase read, 4uL of ONE-Glo reagent (Promega Corporation, Madison, WI) was added to each well of the assay plates using Flying Reagent Dispenser (FRD, Aurora Discovery, San Diego, CA) and incubated the assay plates at room temperature for 30min. The luminescence signal was quantified using a ViewLux plate reader (Perkin Elmer, Shelton, CT).
(In general: In qHTS, concentration-response curves come from the screen itself.)
With `CN(C)c1ccc(Cc2ccc(N(C)C)cc2)cc1`, the Potency is 30.8 µM (active) and 43.3 µM (active). Take `O=C(O)CCCCCCCCC(=O)O`: the Potency entry is “inactive”.

In the case of `OC1C(O)C(O)C(O)C(O)C1O` (stereo not given), the Potency entry was “inactive”. In the case of `COC(=O)CCCC(=O)OC` it was “inactive”; in that of `CNC(=S)N(C)C`, 61.7 µM (active) and inactive. Turning to `NCCNCCN`, the Potency entry is “inactive”. Take `CC1(C)CC(N)CC(C)(CN)C1` (stereo not given): the Potency is 49.3 µM (active) and 24.3 µM (active). For the compound `O=C(O)c1ccccc1C(=O)O`, the Potency entry was “inactive”. As for `CCNC(=S)NCC`, the Potency result was “inactive”.

As for `COc1ccc(N)c(C)c1`, the Potency result was “inactive”. As for `C=CCc1ccc(OC)c(OC)c1`, the entry is “inactive”. `c1ccc2c(c1)Cc1ccccc1-2`: the Potency result was “inactive”.

On to `O=C1CCCC1`, for which the Potency entry was “inactive”. `CC(=O)c1ccc(O)cc1`: the Potency result is “inactive”.

On to `O=C(O)c1ccc(S(=O)(=O)N(Cl)Cl)cc1`, for which the Potency entry was “inactive”. For `O=c1[nH]cnc2[nH]ncc12`, the Potency entry is “inactive”. Consider `CCc1ccccc1CC`, for which the Potency entry is “inactive”. As to `CCCCCCCCCCCCCCCC(=O)OC(C)C`, the Potency entry was “inactive”. For `C[Si]1(C)O[Si](C)(C)O[Si](C)(C)O[Si](C)(C)O1`, the Potency result was “inactive”. For `CC1(C)NC(=O)NC1=O`, the Potency result was “inactive”. As for `CC(CCO)CC(C)(C)C` (stereo not given), the entry is “inactive”; as for `CCOC(=O)c1ccc(N)cc1`, “inactive”; as for `CCCCCCCCCCCCCCCCO`, “inactive”.

As to `CC(=O)OC1CC(C)OC(C)O1` (stereo not given), the Potency entry was “inactive”. As for `CCCCCCC=O`, the entry is “inactive”; as for `CCCCCCCO`, “inactive”.

As to `c1ccc(Oc2ccccc2)cc1`, the Potency result was “inactive”. In the case of `C=CC[N+](C)(C)CC=C` it was 54.9 µM (active) and inactive; in that of `C=C(C)[C@H]1CC=C(C)C(=O)C1`, “inactive”; in that of `CC1(C)S[C@@H]2[C@H](NC(=O)COc3ccccc3)C(=O)N2[C@H]1C(=O)O`, “inactive”. As to `CC(C)=CCl`, the Potency result was “inactive”. With `CC(=O)OCCOC(C)=O`, the Potency result is “inactive”. Consider `CCCCCCCCCCO`, for which the Potency entry is “inactive”. With `CCCCCCCC=O`, the Potency result is “inactive”. Consider `CCCCCC(=O)O`, for which the Potency result was “inactive”. As for `CC(C)(Oc1ccc(CCNC(=O)c2ccc(Cl)cc2)cc1)C(=O)O`, the entry is “inactive”. `NCCCCCCN`: the Potency result was “inactive”. In the case of `CN(C)CCOC(=O)COc1ccc(Cl)cc1` it was “inactive”; in that of `CC(C)CC(C)O` (stereo not given), “inactive”. In the case of `CC(=O)CC(C)(C)O` it was “inactive”.

These data come from PubChem BioAssay (Tox21).
